# Results filed as inconclusive are left out. The source made the active and inactive calls. Calls follow the shape of the full dose curve.
# Assay: qHTS for identification of novel therapeutic agents for treatment of microphthalmiaassociated transcription factor (MiT) renal cell carcinoma (RCC) (AID 1963991)
# Settings: CellTiter-Glo, 48 h; for z-score: stronger effect = lower value
# Description: PI: Marston Linehan Ph.D.
# Urologic Oncology Branch, Center for Cancer Research (CCR)
# National Cancer Institute (NCI), National Institute of Health (NIH), Bethesda, Maryland
# MiT-Renal Cell Carcinoma (RCC) is characterized by genomic translocations involving microphthalmia-associated transcription factor (MiT) family members TFE3, TFEB, or MITF. MiT-RCC represents a specific subtype of sporadic RCC that is predominantly seen in young patients and can present with heterogeneous histological features making diagnosis challenging. Moreover, the disease biology of this aggressive cancer is poorly understood and there is no accepted standard of care therapy for patients with advanced disease. Tumor-derived cell lines have been established from human TFE3-RCC providing useful models for preclinical studies. TFE3-RCC tumor derived cell lines and their tissues of origin were characterized by IHC and gene expression analyses. An unbiased high-throughput drug screen was performed to identify novel therapeutic agents for treatment of MiT-RCC. Potential therapeutic candidates were validated in in vitro and in vivo preclinical studies. Mechanistic assays were conducted to confirm the on-target effects of drugs. The results of a high-throughput small molecule drug screen utilizing three TFE3-RCC tumor-derived cell lines identified five classes of agents with potential pharmacological efficacy, including inhibitors of phosphoinositide-3-kinase (PI3K) and mechanistic target of rapamycin (mTOR), and several additional agents, including the transcription inhibitor Mithramycin A. Upregulation of the cell surface marker GPNMB, a specific MiT transcriptional target, was confirmed in TFE3-RCC and evaluated as a therapeutic target using the GPNMB-targeted antibody-drug conjugate CDX-011. […] The results of the high-throughput drug screen and validation studies in TFE3-RCC tumor-derived cell lines have provided in vitro and in vivo preclinical data supporting the efficacy of the PI3K/mTOR inhibitor.
# SEQUENCE No. (e.g., 1, 2, 3, etc.); […] (e.g., Cells, Incubation, Reagent, etc.); VALUE; DESCRIPTION.
# 1; Cells; 3 uL; white, solid-bottom Grenier assay plate.
# 2; Compounds; 23 nL; Kalypsis pin-tool (Wako USA).
# 3; Incubation; 48 hr; 37 C, 5% CO2, 95% humidity.
# 4; Reagent; 3 uL; CellTiter-Glo reagent (Promega).
# 5; Incubation; 15 min; room temperature.
# 6; Detection; Luminescence; ViewLux plate reader (PerkinElmer).
# NOTES (numbers refer to Sequence numbers above)
# 1. Quantitative high-throughput screening (qHTS) of 1912 pharmacologically defined small molecule compounds was conducted on three TFE3-fusion cell lines bearing three different fusion partners (UOK109, UOK124, UOK145). Briefly, 500 cells in complete growth media were plated into white, solid-bottom, 1536-well tissue culture treated plates (Grenier Cat. 789173-F) using a Multidrop Combi cassette dispenser.
# 2. Twenty-three nanoliter of 1912 pharmacologically defined small molecule compounds of the NCATS Mechanism Interrogation PlatE (MIPE) version 4.0 were added to each assay plate using a Pintool Dispenser (Wako) equipped with 1536 pin head.
# 3. Plates were covered with stainless steel gasketed lids and incubated for 48 hours at standard cell culture conditions.
# 4. Viability was assessed by adding 3uL of CellTiter-Glo detection reagent (Promega).
# 5. Plates were covered with gasket lids and incubated for 15 minutes at room temperature.
# 6. Luminescence was measured on a ViewLux plate reader (PerkinElmer). Post-screen data processing used DMSO controls as 100% viability and empty wells as 0% viability and dose response curve fitting was done for all 11 concentrations for each compound.
# [1] = TFE3-RCC UOK109 viability, measured here: UOK109 Z-AUC
# [2] = TFE3-RCC viability, measured here: UOK124 Z-AUC
# [3] = TFE3-RCC viability, measured here: UOK145 Z-AUC
# Potency is read from the fitted curve at half-maximal effect.
SMILES,Potency (TFE3-RCC UOK109 viability),z-score [1],z-score [2],z-score [3]
C[C@@H]1O[C@@H](O[C@H]2C[C@@H](O)[C@]3(CO)[C@H]4[C@H](O)C[C@]5(C)[C@@H](C6=CC(=O)OC6)CC[C@]5(O)[C@@H]4CC[C@]3(O)C2)[C@H](O)[C@H](O)[C@H]1O,16.6 nM (active),-3.9,-2.36,-3.38
Cc1cccc(C)c1NC(=O)CN1CCCC1=O,–,1.77,0.0528,0.844
C#CCN(C)[C@H](C)Cc1ccccc1,–,0.064,-0.193,0.147
CC1=C2C[C@@H]3[C@@H](CC=C4C[C@@H](O)CC[C@@]43C)[C@@H]2CC[C@]12O[C@H]1C[C@H](C)CN[C@H]1[C@H]2C,–,0.302,-0.274,0.235
CN(C)[C@@H]1C(=O)C(C(N)=O)=C(O)[C@@]2(O)C(=O)C3=C(O)c4c(O)cccc4[C@@](C)(O)[C@H]3C[C@@H]12,–,1.21,0.89,1.72
CN(C)CCc1ccc(O)cc1,–,2.07,0.378,0.923
COc1ccc(C(=O)c2c(C)n(CCN3CCOCC3)c3ccccc23)cc1,–,0.603,0.604,0.655
COc1ccc2c(c1OC)CN1CCc3cc4c(cc3C1C2)OCO4 (stereo not given),–,0.633,0.605,0.614
Cn1c(CCCC(=O)O)nc2cc(N(CCCl)CCCl)ccc21,–,1.39,2.59,0.899
NCC1(CC(=O)O)CCCCC1,–,0.318,0.516,-0.0302
COC[C@@H](NC(C)=O)C(=O)NCc1ccccc1,–,-0.0332,0.828,0.367
CCCC(C)(COC(N)=O)COC(=O)NC(C)C (stereo not given),–,-0.172,0.563,0.256
CNCC(O)c1ccc(O)cc1 (stereo not given),–,0.0605,0.435,-0.102

# — PubChem BioAssay (NCATS)
